Results from PMC7819943, “Rice protein-binding microarrays: a tool to detect cis-acting elements near promoter regions in rice”.
In all, about 39,000 sequences were measured (“fluorescence intensity (a.u.)”: median about 4,300, highest 2% from about 39,000 on). Only a selection was taken, and the highest values are over-represented in it overall.

Target: T1, OsSMF1 (Oryza sativa, UniProt Q6ZLB0 1-436)
T1 sequence: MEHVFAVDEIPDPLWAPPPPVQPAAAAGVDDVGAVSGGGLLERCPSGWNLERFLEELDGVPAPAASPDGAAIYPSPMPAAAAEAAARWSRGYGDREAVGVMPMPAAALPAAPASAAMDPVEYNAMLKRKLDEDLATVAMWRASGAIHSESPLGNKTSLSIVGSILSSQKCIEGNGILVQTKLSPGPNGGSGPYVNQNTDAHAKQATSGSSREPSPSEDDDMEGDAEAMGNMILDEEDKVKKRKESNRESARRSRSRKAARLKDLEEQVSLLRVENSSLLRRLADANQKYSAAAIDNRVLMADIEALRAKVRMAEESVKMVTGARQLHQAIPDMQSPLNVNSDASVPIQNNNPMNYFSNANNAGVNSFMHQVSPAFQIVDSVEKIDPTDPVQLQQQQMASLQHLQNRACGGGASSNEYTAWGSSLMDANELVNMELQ
Assay: protein-binding microarray (RPBM); PBS, 2% BSA, 51.3 ng/ul salmon testes DNA, 50 uM zinc acetate, 200 nM TF, 25 C, 1 h; high values mean tight binding
Details: protein: recombinant; tags: N-terminal polyhistidine and DsRed monomer fusion (pET32a); chain copies: 2; label: CyDye5-dUTP incorporated in the synthesized complementary strand; 3' TTTTT single-stranded linker to array surface; dsDNA, one strand shown
Outline: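 The binding signal for each feature is its fluorescence intensity in arbitrary units. An Axon 4000B scanner was used to read a custom Agilent array that had been made double-stranded with Cy5-dUTP primer extension, blocked with 2% BSA, incubated at 25 °C for 1 h with 200 nM protein in PBS, 2% BSA, salmon testes DNA and 50 µM zinc acetate, and washed. The protein was an N-terminal polyhistidine–DsRed transcription factor fusion from E. coli BL21-CodonPlus, purified on Ni–NTA.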

Going from “ACCTTCTAGACAAGGGTATGATGACATGTACCGATCCCAACGGAGTCACCTAGTGCAG” to “CGCGGCGGCGGCGGCGCGAAGGCACGTGGCACGGCGCCGCCGGAGTCACCTAGTGCAG”, the binding signal falls from 6680 fluorescence intensity (a.u.) to 3420 fluorescence intensity (a.u.).

Going from “GGCGGCGTTCGCGGCGGCGACGTGGGCGTACCTGACGGCGCGGAGTCACCTAGTGCAG” to “CTTCCCGCCGCCGCCACTGCCACGAACAGTTCGCTCACCGCGGAGTCACCTAGTGCAG”, the binding signal falls from 3590 fluorescence intensity (a.u.) to 3200 fluorescence intensity (a.u.).

Going from “CCACCGCCGCCACACAGTCCGCTTCGGTTCCCCGTTTCCGCGGAGTCACCTAGTGCAG” to “ACACACACACACACCCACCACACCACCCCGGCCGCTTCCGCGGAGTCACCTAGTGCAG”, the binding signal falls from 65500 fluorescence intensity (a.u.) to 3210 fluorescence intensity (a.u.).

First: TAGCCGTTAGTGCCACGTGGCGCCTTCCCATTCGACCGCCCGGAGTCACCTAGTGCAG
Second: CTCCCGCCGTGGCACGCGCGACGTGCCGCGTGCGCACAGGCGGAGTCACCTAGTGCAG
The binding signal of the first is lower: 40600 fluorescence intensity (a.u.) for the first, 46800 fluorescence intensity (a.u.) for the second.

First: ACGCGCGGGCGTGGCTGACGTGGCCCGGAGAAGGCGGAGGCGGAGTCACCTAGTGCAG
Second: GAACGGTCAAATAGCCGTTAGTGCCACGTGGCGCCTTCCCCGGAGTCACCTAGTGCAG
The binding signal of the first is lower: 5770 fluorescence intensity (a.u.) for the first, 25100 fluorescence intensity (a.u.) for the second.

First: TGTACACGCGCAGGGCGGCCCTGGCGTTGCTGACGTGGCGCGGAGTCACCTAGTGCAG
Second: GCCGTTAGTGCCACGTGGCGCCTTCCCATTCGACCGCCGCCGGAGTCACCTAGTGCAG
The binding signal of the first is higher: 42500 fluorescence intensity (a.u.) for the first, 37400 fluorescence intensity (a.u.) for the second.

Compared with “GCCCGCCCGTCCCGTCCGACGTCCGCGTCACGCACGCGCGCGGAGTCACCTAGTGCAG”, “GGAGGGTGGGGTAGGAGAGGATGCGGCGGGCGCCATGGCTCGGAGTCACCTAGTGCAG” is lower in binding signal: 7940 fluorescence intensity (a.u.) for the first, 3450 fluorescence intensity (a.u.) for the second.

Going from “GCCACTTGCCCAGGTCACGCACACATTATTGAGCGAGCGACGGAGTCACCTAGTGCAG” to “AGTCGCACGCCAAGTGTTTGTTGTTTTGCCAAGCAAGATGCGGAGTCACCTAGTGCAG”, the binding signal falls from 4590 fluorescence intensity (a.u.) to 3520 fluorescence intensity (a.u.).

First: TCGAGCCCCTCTCCCTCCGCGAGCCGTGTGCAGCGGGCGACGGAGTCACCTAGTGCAG
Second: ACGGATTCCTGTTAATAGAGTGTTTCCGTAATATGTGGCACGGAGTCACCTAGTGCAG
The binding signal of the first is lower: 3430 fluorescence intensity (a.u.) for the first, 3820 fluorescence intensity (a.u.) for the second.

Compared with “GTTTGGGGTTTCTTTCCTGCCTCGTGAGCTGACGCCGGTGCGGAGTCACCTAGTGCAG”, “CCGGCGGCAGTGGCCCGGCGGCGCCGCCACCTTCCGTGCCCGGAGTCACCTAGTGCAG” is higher in binding signal: 4080 fluorescence intensity (a.u.) for the first, 43700 fluorescence intensity (a.u.) for the second.

Compared with “GTTAGTGCCACGTGGCGCCTTCCCATTCGACCGCCGCCCGCGGAGTCACCTAGTGCAG”, “GGCAGCCATTCCCACCGCGCCACACGCGCCACACGCCCCGCGGAGTCACCTAGTGCAG” is lower in binding signal: 42100 fluorescence intensity (a.u.) for the first, 3240 fluorescence intensity (a.u.) for the second.

First: CGCCTTCGTCCCATCTCGACCGTCCACGTGTGGCCCATCCCGGAGTCACCTAGTGCAG
Second: AAAGCGTTCCGCGGCGCCGCCGTGGCGTCCGGCGTCCGGCCGGAGTCACCTAGTGCAG
The binding signal of the first is higher: 8200 fluorescence intensity (a.u.) for the first, 3900 fluorescence intensity (a.u.) for the second.

Going from “GCCGCGCCGCGCCGTGGCGTGGCGTGGCGTGGCGCGGCCACGGAGTCACCTAGTGCAG” to “CTCGAGCCCGCGGATGGCGCCCCATGGCGTGGCGGCGGAGCGGAGTCACCTAGTGCAG”, the binding signal falls from 6530 fluorescence intensity (a.u.) to 3820 fluorescence intensity (a.u.).

First: TGTAAGCATCAGCATGTCAAGGTTAACACCTCACTATCTCCGGAGTCACCTAGTGCAG
Second: ACAGGGGCAGGGGTCATGTGGTGGAGGTAATCAATTAATCCGGAGTCACCTAGTGCAG
The binding signal of the first is higher: 4630 fluorescence intensity (a.u.) for the first, 3660 fluorescence intensity (a.u.) for the second.

Compared with “TAGATGTTACTCCCTCCGTCCCTTCGTCCTAAAATGTAGCCGGAGTCACCTAGTGCAG”, “GCAGATCTTGACTATCTCCACGGGATATATACACGGCGGCCGGAGTCACCTAGTGCAG” is lower in binding signal: 35900 fluorescence intensity (a.u.) for the first, 22300 fluorescence intensity (a.u.) for the second.

Compared with “CTCCCTTCCCTTCCCTTCCTCTCGCCGAACCAACGCGGAACGGAGTCACCTAGTGCAG”, “GCTCCTCGCGCTGCTCATCATCCTCCCCTCCACGCCGCCGCGGAGTCACCTAGTGCAG” is higher in binding signal: 3360 fluorescence intensity (a.u.) for the first, 4730 fluorescence intensity (a.u.) for the second.

Compared with “CGCTCATGAAGCTCCTTCCCTACGCGCGCTCGCCGAATCGCGGAGTCACCTAGTGCAG”, “CCCAAGGAGGATGAGGTGGAGGTGGGAGTGCGCATTGAGGCGGAGTCACCTAGTGCAG” is lower in binding signal: 44000 fluorescence intensity (a.u.) for the first, 4880 fluorescence intensity (a.u.) for the second.

Compared with “CCTTAGACCTTCTGGATTACATCGTAAGCTGGCTTCTCCTCGGAGTCACCTAGTGCAG”, “CCACACAGCGATAATCGAGCGGATTGGACCAAAGTACGAGCGGAGTCACCTAGTGCAG” is higher in binding signal: 3490 fluorescence intensity (a.u.) for the first, 38200 fluorescence intensity (a.u.) for the second.

Compared with “CAAAGCGGCCCAACAATGAACACGTCACTTGTATTCACTACGGAGTCACCTAGTGCAG”, “ACAAACTTTGTATACGTGTATAAAATATTGATATATGTACCGGAGTCACCTAGTGCAG” is lower in binding signal: 7510 fluorescence intensity (a.u.) for the first, 4410 fluorescence intensity (a.u.) for the second.

Compared with “TTGATTGAAATTGGAGATGATGTGACTGAAAAGTTGTGTGCGGAGTCACCTAGTGCAG”, “CCAGGATAAAATAAAGGTTGTATGTTACAAATGTTTGATCCGGAGTCACCTAGTGCAG” is higher in binding signal: 4220 fluorescence intensity (a.u.) for the first, 42200 fluorescence intensity (a.u.) for the second.

Going from “GTTTGAGATGTGTAATAAAGGATCGATCTTGTTGACGATCCGGAGTCACCTAGTGCAG” to “TGACAGGTTGATGTGATGGAAAAGGACTGAAGGTTGGATCCGGAGTCACCTAGTGCAG”, the binding signal rises from 3530 fluorescence intensity (a.u.) to 42400 fluorescence intensity (a.u.).

In the case of “ATGTGACTGAAAAGTTGTGTGTGTATGACAGGTTGATGTGCGGAGTCACCTAGTGCAG”, the binding signal is reported as 3800 fluorescence intensity (a.u.).
